B1: unnamed (peptide)
chain: ATKSASPTLPTRRSR
B2: unnamed (peptide)
chain: MPAPPPPPPPPPGAF

molecular target: CaNbp2; assay: SPOT peptide array binding signal intensity (averaged, normalized) (arbitrary units (background-subtracted, floor 0; scale differs between SH3 domains)); higher = stronger binding of the SH3 domain to the peptide
Summary of the method: (§1)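 E. coli BL21(DE3) was used to express GST-fused SH3 domains from four yeast species, which were then purified on glutathione Sepharose. These were incubated at 10 μg/ml in TBS-based blocking buffer overnight at 4°C on cellulose membranes carrying synthetic 15-mer peptides, in which cysteines were replaced by serines. Binding signal is the replicate average of normalized, background-subtracted spot intensity, in arbitrary units that differ between domains.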

Row | Binder | SPOT peptide array binding signal intensity
1 | B1 | 77
2 | B2 | 29

molecular target: CaRvs167; assay: as above
Summary of the method: as §1

Row | Binder | SPOT peptide array binding signal intensity
3 | B1 | 607
4 | B2 | ≤ 0

molecular target: CaRvs167-3; assay: as above
Summary of the method: as §1

Row | Binder | SPOT peptide array binding signal intensity
5 | B1 | 9.25
6 | B2 | 2.75

molecular target: CaSho1; assay: as above
Summary of the method: as §1

Row | Binder | SPOT peptide array binding signal intensity
7 | B1 | 23
8 | B2 | 13.8

molecular target: CaSla1-D1-D2; assay: as above
Summary of the method: as §1

Row | Binder | SPOT peptide array binding signal intensity
9 | B1 | 1430
10 | B2 | ≤ 0

molecular target: CaSla1-D3; assay: as above
Summary of the method: as §1

Row | Binder | SPOT peptide array binding signal intensity
11 | B1 | 1.75
12 | B2 | ≤ 0

molecular target: ScAbp1; assay: as above
Summary of the method: as §1

Row | Binder | SPOT peptide array binding signal intensity
13 | B1 | 192
14 | B2 | ≤ 0

molecular target: ScBbc1; assay: as above
Summary of the method: as §1

Row | Binder | SPOT peptide array binding signal intensity
15 | B1 | 405
16 | B2 | ≤ 0

molecular target: ScBem1-D1; assay: as above
Summary of the method: as §1

Row | Binder | SPOT peptide array binding signal intensity
17 | B1 | 30
18 | B2 | ≤ 0

molecular target: ScBzz1-D1; assay: as above
Summary of the method: as §1

Row | Binder | SPOT peptide array binding signal intensity
19 | B1 | 95
20 | B2 | 27.5

molecular target: ScBzz1-D2; assay: as above
Summary of the method: as §1

Row | Binder | SPOT peptide array binding signal intensity
21 | B1 | 52
22 | B2 | ≤ 0

molecular target: ScCyk3; assay: as above
Summary of the method: as §1

Row | Binder | SPOT peptide array binding signal intensity
23 | B1 | 32
24 | B2 | ≤ 0

molecular target: ScFus1; assay: as above
Summary of the method: as §1

Row | Binder | SPOT peptide array binding signal intensity
25 | B1 | 14
26 | B2 | ≤ 0

molecular target: ScHof1; assay: as above
Summary of the method: as §1

Row | Binder | SPOT peptide array binding signal intensity
27 | B1 | 3.5
28 | B2 | ≤ 0

molecular target: ScHse1; assay: as above
Summary of the method: as §1

Row | Binder | SPOT peptide array binding signal intensity
29 | B1 | 172
30 | B2 | 4.25

molecular target: ScLsb1; assay: as above
Summary of the method: as §1

Row | Binder | SPOT peptide array binding signal intensity
31 | B1 | 651
32 | B2 | ≤ 0

molecular target: ScLsb2; assay: as above
Summary of the method: as §1

Row | Binder | SPOT peptide array binding signal intensity
33 | B1 | 13.5
34 | B2 | ≤ 0

molecular target: ScLsb3; assay: as above
Summary of the method: as §1

Row | Binder | SPOT peptide array binding signal intensity
35 | B1 | 5480
36 | B2 | ≤ 0

molecular target: ScLsb4; assay: as above
Summary of the method: as §1

Row | Binder | SPOT peptide array binding signal intensity
37 | B1 | 2750
38 | B2 | ≤ 0

molecular target: ScMyo3; assay: as above
Summary of the method: as §1

Row | Binder | SPOT peptide array binding signal intensity
39 | B1 | 1.5
40 | B2 | 1010

molecular target: ScMyo5; assay: as above
Summary of the method: as §1

Row | Binder | SPOT peptide array binding signal intensity
41 | B1 | 5
42 | B2 | 634

molecular target: ScNbp2; assay: as above
Summary of the method: as §1

Row | Binder | SPOT peptide array binding signal intensity
43 | B1 | 63.5
44 | B2 | ≤ 0

molecular target: ScPex13; assay: as above
Summary of the method: as §1

Row | Binder | SPOT peptide array binding signal intensity
45 | B1 | 511
46 | B2 | 71.9

molecular target: ScRvs167; assay: as above
Summary of the method: as §1

Row | Binder | SPOT peptide array binding signal intensity
47 | B1 | 1320
48 | B2 | ≤ 0

molecular target: ScSho1; assay: as above
Summary of the method: as §1

Row | Binder | SPOT peptide array binding signal intensity
49 | B1 | 65.5
50 | B2 | 5.75

molecular target: ScSla1-D1-D2; assay: as above
Summary of the method: as §1

Row | Binder | SPOT peptide array binding signal intensity
51 | B1 | 726
52 | B2 | ≤ 0

molecular target: ScSla1-D3; assay: as above
Summary of the method: as §1

Row | Binder | SPOT peptide array binding signal intensity
53 | B1 | 25.8
54 | B2 | 0.125

molecular target: SpAbp1-D1; assay: as above
Summary of the method: as §1

Row | Binder | SPOT peptide array binding signal intensity
55 | B1 | 356
56 | B2 | 7

molecular target: SpBbc1; assay: as above
Summary of the method: as §1

Row | Binder | SPOT peptide array binding signal intensity
57 | B1 | 27
58 | B2 | ≤ 0

molecular target: SpBzz1-D1; assay: as above
Summary of the method: as §1

Row | Binder | SPOT peptide array binding signal intensity
59 | B1 | 366
60 | B2 | 1360

molecular target: SpBzz1-D2; assay: as above
Summary of the method: as §1

Row | Binder | SPOT peptide array binding signal intensity
61 | B1 | 1
62 | B2 | 5.62

molecular target: SpCyk3; assay: as above
Summary of the method: as §1

Row | Binder | SPOT peptide array binding signal intensity
63 | B1 | 3
64 | B2 | ≤ 0

molecular target: SpHof1; assay: as above
Summary of the method: as §1

Row | Binder | SPOT peptide array binding signal intensity
65 | B1 | 732
66 | B2 | 0.5

molecular target: SpHof1-2; assay: as above
Summary of the method: as §1

Row | Binder | SPOT peptide array binding signal intensity
67 | B1 | 83
68 | B2 | 7.75

molecular target: SpHof1-3; assay: as above
Summary of the method: as §1

Row | Binder | SPOT peptide array binding signal intensity
69 | B1 | 110
70 | B2 | 4.25

molecular target: SpHse1; assay: as above
Summary of the method: as §1

Row | Binder | SPOT peptide array binding signal intensity
71 | B1 | 77
72 | B2 | 17.5

molecular target: SpLsb1; assay: as above
Summary of the method: as §1

Row | Binder | SPOT peptide array binding signal intensity
73 | B1 | 90
74 | B2 | ≤ 0

molecular target: SpLsb4; assay: as above
Summary of the method: as §1

Row | Binder | SPOT peptide array binding signal intensity
75 | B1 | 7440
76 | B2 | ≤ 0

molecular target: SpMyo1; assay: as above
Summary of the method: as §1

Row | Binder | SPOT peptide array binding signal intensity
77 | B1 | 46.8
78 | B2 | 521

molecular target: SpNbp2; assay: as above
Summary of the method: as §1

Row | Binder | SPOT peptide array binding signal intensity
79 | B1 | 21.5
80 | B2 | ≤ 0

molecular target: SpPex13; assay: as above
Summary of the method: as §1

Row | Binder | SPOT peptide array binding signal intensity
81 | B1 | 17
82 | B2 | ≤ 0

molecular target: SpRvs167; assay: as above
Summary of the method: as §1

Row | Binder | SPOT peptide array binding signal intensity
83 | B1 | 2470
84 | B2 | 43.4

molecular target: SpSla1-D1-D2; assay: as above
Summary of the method: as §1

Row | Binder | SPOT peptide array binding signal intensity
85 | B1 | 334
86 | B2 | ≤ 0

molecular target: SpSla1-D3; assay: as above
Summary of the method: as §1

Row | Binder | SPOT peptide array binding signal intensity
87 | B1 | ≤ 0
88 | B2 | ≤ 0

molecular target: AgAbp1; assay: as above
Summary of the method: as §1

Row | Binder | SPOT peptide array binding signal intensity
89 | B2 | ≤ 0

molecular target: AgBbc1; assay: as above
Summary of the method: as §1

Row | Binder | SPOT peptide array binding signal intensity
90 | B2 | 3.81e-06

molecular target: AgBem1-D1; assay: as above
Summary of the method: as §1

Row | Binder | SPOT peptide array binding signal intensity
91 | B2 | ≤ 0

molecular target: AgBzz1-D1; assay: as above
Summary of the method: as §1

Row | Binder | SPOT peptide array binding signal intensity
92 | B2 | ≤ 0

molecular target: AgBzz1-D2; assay: as above
Summary of the method: as §1

Row | Binder | SPOT peptide array binding signal intensity
93 | B2 | 19.5

molecular target: AgCyk3; assay: as above
Summary of the method: as §1

Row | Binder | SPOT peptide array binding signal intensity
94 | B2 | ≤ 0

molecular target: AgFus1; assay: as above
Summary of the method: as §1

Row | Binder | SPOT peptide array binding signal intensity
95 | B2 | ≤ 0

molecular target: AgHof1; assay: as above
Summary of the method: as §1

Row | Binder | SPOT peptide array binding signal intensity
96 | B2 | 51.2

molecular target: AgHse1; assay: as above
Summary of the method: as §1

Row | Binder | SPOT peptide array binding signal intensity
97 | B2 | ≤ 0

molecular target: AgLsb1; assay: as above
Summary of the method: as §1

Row | Binder | SPOT peptide array binding signal intensity
98 | B2 | ≤ 0

molecular target: AgLsb4; assay: as above
Summary of the method: as §1

Row | Binder | SPOT peptide array binding signal intensity
99 | B2 | ≤ 0

molecular target: AgMyo5; assay: as above
Summary of the method: as §1

Row | Binder | SPOT peptide array binding signal intensity
100 | B2 | 822

molecular target: AgNbp2; assay: as above
Summary of the method: as §1

Row | Binder | SPOT peptide array binding signal intensity
101 | B2 | ≤ 0

molecular target: AgRvs167; assay: as above
Summary of the method: as §1

Row | Binder | SPOT peptide array binding signal intensity
102 | B2 | ≤ 0

molecular target: AgSho1; assay: as above
Summary of the method: as §1

Row | Binder | SPOT peptide array binding signal intensity
103 | B2 | ≤ 0

molecular target: AgSla1-D1-D2; assay: as above
Summary of the method: as §1

Row | Binder | SPOT peptide array binding signal intensity
104 | B2 | ≤ 0

molecular target: AgSla1-D3; assay: as above
Summary of the method: as §1

Row | Binder | SPOT peptide array binding signal intensity
105 | B2 | 0.5

molecular target: CaAbp1-D1; assay: as above
Summary of the method: as §1

Row | Binder | SPOT peptide array binding signal intensity
106 | B2 | 18.5

molecular target: CaAbp1-D2; assay: as above
Summary of the method: as §1

Row | Binder | SPOT peptide array binding signal intensity
107 | B2 | ≤ 0

molecular target: CaBbc1; assay: as above
Summary of the method: as §1

Row | Binder | SPOT peptide array binding signal intensity
108 | B2 | 0.25

molecular target: CaBem1-D1; assay: as above
Summary of the method: as §1

Row | Binder | SPOT peptide array binding signal intensity
109 | B2 | 40

molecular target: CaBzz1-D1; assay: as above
Summary of the method: as §1

Row | Binder | SPOT peptide array binding signal intensity
110 | B2 | 970

molecular target: CaBzz1-D2; assay: as above
Summary of the method: as §1

Row | Binder | SPOT peptide array binding signal intensity
111 | B2 | 69.1

molecular target: CaCyk3; assay: as above
Summary of the method: as §1

Row | Binder | SPOT peptide array binding signal intensity
112 | B2 | ≤ 0

molecular target: CaFus1; assay: as above
Summary of the method: as §1

Row | Binder | SPOT peptide array binding signal intensity
113 | B2 | 33

molecular target: CaHof1; assay: as above
Summary of the method: as §1

Row | Binder | SPOT peptide array binding signal intensity
114 | B2 | ≤ 0

molecular target: CaHse1; assay: as above
Summary of the method: as §1

Row | Binder | SPOT peptide array binding signal intensity
115 | B2 | 4.62

molecular target: CaLsb1; assay: as above
Summary of the method: as §1

Row | Binder | SPOT peptide array binding signal intensity
116 | B2 | ≤ 0

molecular target: CaLsb4; assay: as above
Summary of the method: as §1

Row | Binder | SPOT peptide array binding signal intensity
117 | B2 | ≤ 0

molecular target: CaMyo5; assay: as above
Summary of the method: as §1

Row | Binder | SPOT peptide array binding signal intensity
118 | B2 | 66

Reference: the supplement of paper PMC4466140
